Measurements taken from the supplement of paper PMC11732987, “Enantioselective OTUD7B fragment discovery through chemoproteomics screening and high-throughput optimisation” (Communications Chemistry, 2025).

How the values were obtained:
Assay in all cases: log2 ratio of Biotin-Ahx-Ub-VS probe labelling (fragment/DMSO); higher = less target engagement (more negative = stronger competition), active = hit call of the paper (q ≤ 0.05, log2 ratio ≤ -1)
Settings in all cases: compound concentration: 200 uM; treatment time: 3 h
USP34 = USP34 (UniProt Q70CQ2)
Chain of USP34 (Q70CQ2 whole entry, the tested form may be a part): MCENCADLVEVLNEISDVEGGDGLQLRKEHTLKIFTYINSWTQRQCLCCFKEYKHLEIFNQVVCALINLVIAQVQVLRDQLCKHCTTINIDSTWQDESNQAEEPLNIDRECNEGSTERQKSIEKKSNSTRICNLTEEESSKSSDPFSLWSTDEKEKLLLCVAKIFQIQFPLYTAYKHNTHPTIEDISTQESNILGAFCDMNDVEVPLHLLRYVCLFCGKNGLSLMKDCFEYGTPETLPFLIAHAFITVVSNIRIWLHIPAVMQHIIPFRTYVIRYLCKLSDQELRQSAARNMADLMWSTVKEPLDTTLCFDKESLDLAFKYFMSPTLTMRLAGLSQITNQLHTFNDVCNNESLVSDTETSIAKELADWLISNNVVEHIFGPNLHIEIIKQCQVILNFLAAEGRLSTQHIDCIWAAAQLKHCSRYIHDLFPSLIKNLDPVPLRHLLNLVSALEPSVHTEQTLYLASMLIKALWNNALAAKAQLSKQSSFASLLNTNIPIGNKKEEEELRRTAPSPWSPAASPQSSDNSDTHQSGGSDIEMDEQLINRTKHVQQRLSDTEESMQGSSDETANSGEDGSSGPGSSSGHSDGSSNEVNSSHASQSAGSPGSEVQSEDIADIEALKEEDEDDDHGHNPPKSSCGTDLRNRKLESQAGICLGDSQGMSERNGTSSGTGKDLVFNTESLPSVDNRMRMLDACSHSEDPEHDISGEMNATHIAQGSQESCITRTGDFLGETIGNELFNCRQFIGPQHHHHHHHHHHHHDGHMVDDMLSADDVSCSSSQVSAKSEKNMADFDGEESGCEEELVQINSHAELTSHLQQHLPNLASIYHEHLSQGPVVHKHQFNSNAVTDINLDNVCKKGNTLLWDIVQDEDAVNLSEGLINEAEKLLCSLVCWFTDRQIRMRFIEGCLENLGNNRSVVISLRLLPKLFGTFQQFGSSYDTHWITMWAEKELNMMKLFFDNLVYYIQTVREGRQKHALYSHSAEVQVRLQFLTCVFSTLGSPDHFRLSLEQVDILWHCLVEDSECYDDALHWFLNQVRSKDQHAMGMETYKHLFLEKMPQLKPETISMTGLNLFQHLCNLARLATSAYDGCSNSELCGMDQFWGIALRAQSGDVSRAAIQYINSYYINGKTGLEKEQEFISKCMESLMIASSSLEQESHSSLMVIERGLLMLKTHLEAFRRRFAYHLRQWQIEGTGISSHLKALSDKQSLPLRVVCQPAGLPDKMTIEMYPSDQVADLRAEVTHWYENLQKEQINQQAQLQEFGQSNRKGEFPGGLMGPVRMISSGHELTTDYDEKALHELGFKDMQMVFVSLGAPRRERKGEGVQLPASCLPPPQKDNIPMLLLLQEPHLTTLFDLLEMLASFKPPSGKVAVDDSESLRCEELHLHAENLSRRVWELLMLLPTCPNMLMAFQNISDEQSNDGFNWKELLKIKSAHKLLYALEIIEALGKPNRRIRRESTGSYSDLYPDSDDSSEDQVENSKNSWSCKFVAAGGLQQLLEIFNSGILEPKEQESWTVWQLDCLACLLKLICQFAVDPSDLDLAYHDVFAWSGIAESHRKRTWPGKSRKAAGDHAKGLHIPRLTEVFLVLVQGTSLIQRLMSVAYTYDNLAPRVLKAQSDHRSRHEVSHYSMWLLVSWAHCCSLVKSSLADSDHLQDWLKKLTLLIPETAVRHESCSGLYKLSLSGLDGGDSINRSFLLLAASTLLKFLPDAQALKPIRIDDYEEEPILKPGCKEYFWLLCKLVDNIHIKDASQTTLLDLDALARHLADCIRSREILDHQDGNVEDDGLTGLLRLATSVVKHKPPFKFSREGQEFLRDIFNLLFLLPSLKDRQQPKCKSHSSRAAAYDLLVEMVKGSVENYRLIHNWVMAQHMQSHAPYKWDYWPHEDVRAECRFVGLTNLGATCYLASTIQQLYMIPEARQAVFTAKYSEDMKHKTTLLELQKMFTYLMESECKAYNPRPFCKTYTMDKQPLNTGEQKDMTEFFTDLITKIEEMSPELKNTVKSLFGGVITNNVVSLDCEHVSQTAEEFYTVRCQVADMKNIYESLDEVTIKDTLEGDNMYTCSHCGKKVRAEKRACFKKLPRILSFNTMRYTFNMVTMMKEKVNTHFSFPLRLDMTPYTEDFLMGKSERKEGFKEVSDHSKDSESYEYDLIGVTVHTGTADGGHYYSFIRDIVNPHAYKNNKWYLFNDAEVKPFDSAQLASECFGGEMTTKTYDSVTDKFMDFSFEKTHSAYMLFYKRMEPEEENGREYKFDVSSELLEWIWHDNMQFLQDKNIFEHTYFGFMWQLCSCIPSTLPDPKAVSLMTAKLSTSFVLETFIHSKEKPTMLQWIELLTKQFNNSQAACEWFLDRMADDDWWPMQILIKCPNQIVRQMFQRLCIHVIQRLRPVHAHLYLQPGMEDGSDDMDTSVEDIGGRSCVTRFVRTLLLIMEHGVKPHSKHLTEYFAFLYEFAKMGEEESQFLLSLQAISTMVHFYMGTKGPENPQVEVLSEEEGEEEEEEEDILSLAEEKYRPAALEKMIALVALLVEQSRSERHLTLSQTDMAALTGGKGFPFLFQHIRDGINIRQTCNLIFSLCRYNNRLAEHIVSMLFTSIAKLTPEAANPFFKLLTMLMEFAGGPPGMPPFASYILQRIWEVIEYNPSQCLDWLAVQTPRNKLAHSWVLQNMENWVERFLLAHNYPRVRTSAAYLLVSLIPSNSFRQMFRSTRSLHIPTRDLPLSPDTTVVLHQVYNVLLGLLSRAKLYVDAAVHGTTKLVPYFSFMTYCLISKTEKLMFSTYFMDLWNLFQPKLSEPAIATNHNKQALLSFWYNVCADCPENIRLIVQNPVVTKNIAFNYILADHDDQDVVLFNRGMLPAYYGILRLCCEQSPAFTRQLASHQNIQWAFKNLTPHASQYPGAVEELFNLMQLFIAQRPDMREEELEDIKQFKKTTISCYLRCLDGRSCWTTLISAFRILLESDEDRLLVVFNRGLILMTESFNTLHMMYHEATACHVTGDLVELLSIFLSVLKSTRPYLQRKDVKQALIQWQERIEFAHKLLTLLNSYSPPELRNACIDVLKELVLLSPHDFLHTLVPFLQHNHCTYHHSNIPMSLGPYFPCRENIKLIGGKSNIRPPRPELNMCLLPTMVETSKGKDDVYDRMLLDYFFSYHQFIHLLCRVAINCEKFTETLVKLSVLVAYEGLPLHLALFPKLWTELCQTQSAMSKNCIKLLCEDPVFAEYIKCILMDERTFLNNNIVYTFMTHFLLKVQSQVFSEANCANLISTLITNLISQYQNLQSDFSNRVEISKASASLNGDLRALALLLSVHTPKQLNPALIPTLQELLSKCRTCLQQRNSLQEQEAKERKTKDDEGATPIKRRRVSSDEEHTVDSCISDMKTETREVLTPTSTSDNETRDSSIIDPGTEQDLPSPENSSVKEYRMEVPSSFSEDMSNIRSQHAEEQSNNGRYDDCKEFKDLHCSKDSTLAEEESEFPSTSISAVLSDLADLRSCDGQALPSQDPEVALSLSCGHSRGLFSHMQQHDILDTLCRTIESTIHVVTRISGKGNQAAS
Procedure, shortened: (§1)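 HEK293T lysate (495 µg per sample, in Tris/CHAPS/IGEPAL buffer with protease inhibitors) was exposed in triplicate for 3 h to fragment at 200 µM or to vehicle, then to Biotin-Ahx-Ub-VS at 0.5 µM final for 1 h. Labelled DUBs were enriched on NeutrAvidin, digested with LysC and trypsin, and analysed by diaPASEF LC-MS/MS. Spectronaut label-free quantities were normalised to the global median, and values are average log2 ratios of fragment over vehicle from an unpaired t-test. Only proteins with ≥2 unique peptides were used.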

USP36 = target: T1, USP36 (UniProt Q9P275)
T1 sequence (whole entry): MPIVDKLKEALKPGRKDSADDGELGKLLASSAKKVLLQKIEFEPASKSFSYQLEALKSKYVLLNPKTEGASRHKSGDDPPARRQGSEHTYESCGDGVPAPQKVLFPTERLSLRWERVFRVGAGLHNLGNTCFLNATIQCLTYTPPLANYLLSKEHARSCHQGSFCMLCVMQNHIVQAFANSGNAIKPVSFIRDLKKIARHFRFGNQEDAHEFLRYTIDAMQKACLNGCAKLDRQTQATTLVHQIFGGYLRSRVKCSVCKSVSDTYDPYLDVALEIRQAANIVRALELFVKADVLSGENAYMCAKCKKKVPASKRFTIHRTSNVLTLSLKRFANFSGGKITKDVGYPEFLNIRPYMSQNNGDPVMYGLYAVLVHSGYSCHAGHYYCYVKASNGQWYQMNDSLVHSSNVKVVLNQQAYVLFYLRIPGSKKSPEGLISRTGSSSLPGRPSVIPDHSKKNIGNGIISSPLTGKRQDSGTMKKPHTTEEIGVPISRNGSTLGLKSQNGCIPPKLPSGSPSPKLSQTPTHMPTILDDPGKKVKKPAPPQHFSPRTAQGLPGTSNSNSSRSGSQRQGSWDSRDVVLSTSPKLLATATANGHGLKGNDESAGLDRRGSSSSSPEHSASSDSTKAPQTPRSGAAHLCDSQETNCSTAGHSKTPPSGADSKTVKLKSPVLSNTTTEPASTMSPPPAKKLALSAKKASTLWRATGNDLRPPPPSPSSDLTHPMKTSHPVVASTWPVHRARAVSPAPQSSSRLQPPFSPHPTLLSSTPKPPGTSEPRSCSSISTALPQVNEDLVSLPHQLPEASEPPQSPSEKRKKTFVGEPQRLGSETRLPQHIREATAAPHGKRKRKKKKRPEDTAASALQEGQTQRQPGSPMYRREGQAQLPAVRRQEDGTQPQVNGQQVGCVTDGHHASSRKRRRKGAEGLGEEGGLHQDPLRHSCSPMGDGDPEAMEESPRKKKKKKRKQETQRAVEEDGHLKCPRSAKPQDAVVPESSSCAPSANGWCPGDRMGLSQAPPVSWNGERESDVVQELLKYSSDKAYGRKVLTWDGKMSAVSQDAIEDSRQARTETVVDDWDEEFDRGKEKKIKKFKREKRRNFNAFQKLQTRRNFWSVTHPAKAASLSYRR
Procedure, shortened: as §1

USP38 = target: T2, USP38 (UniProt Q8NB14)
T2 sequence (whole entry): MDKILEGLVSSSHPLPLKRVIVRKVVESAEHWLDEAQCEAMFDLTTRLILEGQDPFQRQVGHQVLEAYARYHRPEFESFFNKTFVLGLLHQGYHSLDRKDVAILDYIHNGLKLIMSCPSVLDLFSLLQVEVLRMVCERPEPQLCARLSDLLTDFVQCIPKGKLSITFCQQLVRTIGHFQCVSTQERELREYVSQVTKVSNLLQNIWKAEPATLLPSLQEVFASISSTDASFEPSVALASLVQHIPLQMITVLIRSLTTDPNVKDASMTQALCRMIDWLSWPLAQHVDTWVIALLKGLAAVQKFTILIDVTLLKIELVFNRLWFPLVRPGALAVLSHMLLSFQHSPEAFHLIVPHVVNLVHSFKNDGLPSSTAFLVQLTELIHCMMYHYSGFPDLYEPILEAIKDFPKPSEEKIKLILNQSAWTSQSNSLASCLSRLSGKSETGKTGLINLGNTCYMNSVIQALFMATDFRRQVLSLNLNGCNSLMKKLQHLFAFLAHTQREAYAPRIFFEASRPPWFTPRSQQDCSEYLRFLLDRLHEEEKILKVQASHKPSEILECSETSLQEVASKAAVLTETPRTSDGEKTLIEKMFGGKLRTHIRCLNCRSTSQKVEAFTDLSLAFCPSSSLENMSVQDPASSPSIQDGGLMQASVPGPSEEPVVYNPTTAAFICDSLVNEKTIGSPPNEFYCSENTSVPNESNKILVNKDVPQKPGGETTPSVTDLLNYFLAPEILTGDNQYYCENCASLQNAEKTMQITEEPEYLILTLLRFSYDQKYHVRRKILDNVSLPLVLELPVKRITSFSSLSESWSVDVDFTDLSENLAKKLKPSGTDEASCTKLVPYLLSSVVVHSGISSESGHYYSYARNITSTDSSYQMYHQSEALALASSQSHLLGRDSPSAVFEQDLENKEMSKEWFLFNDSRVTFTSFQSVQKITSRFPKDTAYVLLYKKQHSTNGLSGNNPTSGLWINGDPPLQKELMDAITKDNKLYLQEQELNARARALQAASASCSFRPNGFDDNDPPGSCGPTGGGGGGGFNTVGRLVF
Procedure, shortened: as §1

USP39 = target: T3, USP39 (UniProt Q53GS9)
T3 sequence (whole entry): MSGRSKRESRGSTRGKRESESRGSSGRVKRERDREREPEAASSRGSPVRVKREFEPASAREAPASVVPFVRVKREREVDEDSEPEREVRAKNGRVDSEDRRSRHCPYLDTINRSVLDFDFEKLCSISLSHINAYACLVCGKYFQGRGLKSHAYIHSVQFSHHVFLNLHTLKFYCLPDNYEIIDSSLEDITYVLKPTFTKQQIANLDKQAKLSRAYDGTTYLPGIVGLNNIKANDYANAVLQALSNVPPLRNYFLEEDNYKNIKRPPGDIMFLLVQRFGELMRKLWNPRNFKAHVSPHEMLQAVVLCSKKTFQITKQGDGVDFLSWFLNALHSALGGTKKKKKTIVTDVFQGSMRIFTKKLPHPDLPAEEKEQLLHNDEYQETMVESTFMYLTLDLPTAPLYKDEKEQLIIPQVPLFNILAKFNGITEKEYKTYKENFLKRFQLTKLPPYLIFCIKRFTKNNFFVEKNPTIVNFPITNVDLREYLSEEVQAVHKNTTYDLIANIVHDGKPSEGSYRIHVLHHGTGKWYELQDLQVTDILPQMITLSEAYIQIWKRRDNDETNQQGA
Procedure, shortened: as §1

USP4 = target: T4, USP4 (UniProt Q13107)
T4 sequence (whole entry): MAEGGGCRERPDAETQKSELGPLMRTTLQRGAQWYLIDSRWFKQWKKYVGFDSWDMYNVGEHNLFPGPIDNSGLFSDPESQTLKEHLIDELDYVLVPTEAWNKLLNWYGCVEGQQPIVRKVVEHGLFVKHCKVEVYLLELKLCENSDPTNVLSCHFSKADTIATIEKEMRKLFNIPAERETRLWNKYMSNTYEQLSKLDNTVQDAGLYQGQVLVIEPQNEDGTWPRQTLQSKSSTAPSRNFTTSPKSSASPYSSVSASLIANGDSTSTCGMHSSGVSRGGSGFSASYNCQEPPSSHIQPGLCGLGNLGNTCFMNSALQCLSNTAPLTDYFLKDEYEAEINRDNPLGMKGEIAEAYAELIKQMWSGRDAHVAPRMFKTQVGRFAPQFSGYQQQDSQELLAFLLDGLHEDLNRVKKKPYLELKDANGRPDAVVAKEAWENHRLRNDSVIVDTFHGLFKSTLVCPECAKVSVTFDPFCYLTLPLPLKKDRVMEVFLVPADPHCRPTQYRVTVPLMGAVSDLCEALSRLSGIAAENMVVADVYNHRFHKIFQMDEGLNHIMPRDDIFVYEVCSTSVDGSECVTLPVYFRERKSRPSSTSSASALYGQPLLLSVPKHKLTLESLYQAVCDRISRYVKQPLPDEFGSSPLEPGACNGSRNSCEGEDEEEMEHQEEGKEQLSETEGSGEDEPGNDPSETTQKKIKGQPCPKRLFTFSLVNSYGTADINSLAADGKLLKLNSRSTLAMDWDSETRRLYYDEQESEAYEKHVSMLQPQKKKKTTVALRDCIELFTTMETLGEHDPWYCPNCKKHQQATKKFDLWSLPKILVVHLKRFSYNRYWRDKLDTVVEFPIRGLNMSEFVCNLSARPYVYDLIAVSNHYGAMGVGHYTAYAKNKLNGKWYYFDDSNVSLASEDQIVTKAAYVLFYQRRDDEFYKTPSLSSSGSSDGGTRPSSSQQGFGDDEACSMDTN
Procedure, shortened: as §1

Measured: log2 ratio of Biotin-Ahx-Ub-VS probe labelling

O=C(CCl)N1CCC(c2noc3cc(F)ccc23)CC1
inactive: USP34 -0.276 | USP36 -0.165 | USP38 0.108 | USP39 0.43 | USP4 -0.235
